# PubChem BioAssay (NCI)
# The panel holds about 83,000 compounds, 20% with a hit somewhere; the sample as a whole holds those more often.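 Step 1: grow cells in 96-well plates. Step 2: add test compound at a single concentration. Step 3: incubate 48 h. Step 4: record percent growth.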 Values without a mark were called inactive. Activity calls are given as the source filed them. The calls were made as follows: active = growth percent below 10; inactive = the rest.
# Experiments:
# Assay in all cases: NCI-60 one-dose screen, 48 h (100 = growth as untreated, 0 = no growth, -100 = all killed)
# SK-MEL-2 melanoma = conditions: 10 µM
# EKVX NSCLC = conditions: 10 µM
# SN12C renal = conditions: 10 µM
# UO-31 renal = conditions: 10 µM
# TK-10 renal = conditions: 10 µM unless noted
# ACHN renal = conditions: 10 µM
# CAKI-1 renal = conditions: 10 µM
# CCRF-CEM leukemia = conditions: 10 µM
# MOLT-4 leukemia = conditions: 10 µM
# SR leukemia = conditions: 10 µM
# RPMI-8226 leukemia = conditions: 10 µM
# OVCAR-8 ovarian = conditions: 10 µM
# OVCAR-5 ovarian = conditions: 10 µM
# OVCAR-4 ovarian = conditions: 10 µM
# SK-OV-3 ovarian = conditions: 10 µM
# IGROV1 ovarian = conditions: 10 µM
# OVCAR-3 ovarian = conditions: 10 µM
# NCI/ADR-RES ovarian = conditions: 10 µM
# A498 renal = conditions: 10 µM
# HS 578T breast = conditions: 10 µM
SMILES,growth (SK-MEL-2 melanoma),growth (EKVX NSCLC) [%],growth (SN12C renal),growth (UO-31 renal),growth (TK-10 renal) [%],growth (ACHN renal),growth (CAKI-1 renal) [%],growth (CCRF-CEM leukemia),growth (MOLT-4 leukemia),growth (SR leukemia) [%],growth (RPMI-8226 leukemia),growth (OVCAR-8 ovarian),growth (OVCAR-5 ovarian) [%],growth (OVCAR-4 ovarian) [%],growth (SK-OV-3 ovarian),growth (IGROV1 ovarian),growth (OVCAR-3 ovarian),growth (NCI/ADR-RES ovarian),growth (A498 renal),growth (HS 578T breast)
Nc1ccc(N=Nc2ccc(O)cc2)c(N)n1,97.1%,67.6,72.8%,34.7%,93.7,26.3%,39.1,37.4%,46.1%,80,38.1%,75%,104,59.2,97.3%,89.4%,73.4%,64.5%,–,–
Cc1nc2ccccc2c(C(=O)O)c1O,313%,103,98.3%,91.2%,113,97.8%,–,121%,132%,95.6,179%,102%,–,116,95.3%,–,113%,94.5%,117%,88.1%
O=[N+]([O-])c1ccc(-c2ncc(-c3ccc(Br)cc3)o2)cc1,99.1%,101,103%,84.5%,108,94.2%,–,92.6%,97.6%,124,78.8%,109%,105,–,112%,100%,129%,104%,68.4%,129%
O=S(=O)(O)c1ccc(O)c2ccccc12,97.2%,88.9,103%,77.7%,–,100%,68.5,99.4%,95.4%,84.6,94.5%,113%,98.7,98.3,94.1%,86.1%,108%,98%,112%,102%
CCOC(=O)c1[nH]c(C)c(C(=O)O)c1C,124%,105,99.5%,84.7%,104,102%,–,89.6%,91.9%,97.6,96.6%,105%,113,–,118%,108%,115%,107%,102%,131%
COc1cc(C(=O)NC(=S)Nc2ccc3ccccc3c2)cc(OC)c1OC,83.6%,102,104%,66.7%,117,93.7%,–,98.6%,89.4%,87.4,88.9%,104%,99.9,–,–,95.5%,107%,51.5%,–,94.5%
O=C(NC1CCCCC1)OCc1c(COC(=O)NC2CCCCC2)c(-c2ccc(Cl)c(Cl)c2)n2c1CCC2,-9.91% (active),60.5,22.3%,-13.6% (active),35.2,5.4% (active),–,32.9%,–,–,40%,35%,19,11.5,12.4%,-42.4% (active),31.2%,25.2%,-67.7% (active),39.7%
COc1ccccc1NC(=O)c1cc2cc(Br)ccc2cc1O,-31.5% (active),22.4,9.1% (active),-3.91% (active),39.8,-6% (active),–,-4.98% (active),-0.261% (active),–,-29.6% (active),9.55% (active),104,18.7,1.19% (active),-46% (active),4.13% (active),5.05% (active),18.2%,6.12% (active)
COc1ccccc1N=Nc1c(O)ccc2cc(S(=O)(=O)O)ccc12,96.4%,95.2,102%,84.7%,113,98.1%,–,105%,104%,91.7,99.6%,93.2%,–,105,88.8%,110%,101%,99.8%,–,100%
O=C(CS)Nc1ccc2ccccc2c1,116%,119,101%,88.7%,128,93.6%,–,81.1%,84.5%,94.9,44.9%,114%,102,116,108%,107%,–,112%,98.8%,–
CCC(O)CC(CC)CO (stereo not given),134%,93.7,111%,94.6%,111,105%,–,96.2%,102%,108,111%,104%,104,–,115%,114%,130%,110%,99.2%,130%
NC(=O)c1ccc(N=C(N)N=C(N)N)cc1,121%,73.5,110%,78.5%,77.5,112%,–,99.6%,103%,97.4,107%,98.8%,97.8,98.2,100%,102%,105%,105%,106%,99.6%
CCCCC1C(=O)N(c2ccccc2)N(c2ccccc2)C1=O,98.7%,105,96.2%,90.4%,103,102%,–,95.8%,107%,–,96.6%,103%,–,117,105%,106%,115%,103%,125%,114%
Nc1nc(N)c(N=Nc2ccc(C(=O)O)cc2)c(N)n1,97.1%,100,91.4%,53.6%,130,103%,–,102%,102%,109,95.1%,104%,101,105,111%,100%,130%,101%,96.2%,–
N#Cc1ccc(NC(=O)Nc2cccc(C#N)c2)cc1,97.3%,94.5,94%,75.6%,113,92.5%,–,72.4%,78.7%,–,30.9%,83.6%,116,91.2,115%,78%,105%,90.1%,86%,99.1%
COc1cc(CN)ccc1O,-8.32% (active),71.3,81.7%,82.7%,88.4,96%,–,93.1%,134%,89.5,81%,102%,95.5,108,93.8%,78.7%,105%,94.2%,128%,102%
COc1cc(C2NC(=O)C(C#N)=C(Nc3cccc(C)c3)S2)ccc1O (stereo not given),123%,94.9,90.3%,94.8%,106,101%,–,76%,93%,–,81.4%,105%,111,102,103%,–,106%,110%,112%,96.5%
OCC(O)C(O)C(O)C(O)/C=N/O (stereo not given),107%,105,106%,98.4%,–,112%,104,81.6%,82.7%,102,94.9%,97.6%,109,104,87.2%,107%,113%,103%,102%,103%
